# Reference: PubChem BioAssay (NCATS)
# Several values for one entry are separate records, joined by “and”; a condition that tells them apart may be missing. Equal values may be shown once. Records with an inconclusive call do not appear. Some compounds were tested as several samples or in several runs, with calls that do not always agree. Activity calls are given as the source filed them. Calls follow the shape of the dose curve; as a rule, active = well fitted inhibition curve with a large enough effect; inconclusive = small, poorly fitted or top-dose-only effect; inactive = flat fitted curve, though single readings scatter.
# System: HEK293
# Assay: Cytotoxic Profiling of Annotated Libraries Using Quantitative High-Throughput Screening (AID 1296008); also: nearly all actives have a fitted effect of over 60% in size
# Conditions: Five cell lines viability, CellTiter-Glo ATP luminescence, 48-72 h; max response: active compounds read low
# Summary of the method: (§1)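 Compounds were pin-transferred onto cells and incubated 48 or 72 hr at 37 degree Celsius, 95% humidity. CellTiter-Glo was added, plates sat 10 min at room temperature, then ATP-coupled luminescence was imaged as the viability read-out.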
# % is scaled to controls: 0 for no effect and ±100 for the full control effect; potency is read from the fitted curve at half-maximal effect.
SMILES,Potency,outcome,max response
COc1cc(C)c(Sc2cnc(NC(=O)c3ccc(CNC(C)C(C)(C)C)cc3)s2)cc1C(=O)N1CCN(C(C)=O)CC1 (stereo not given),14.8 µM (active),,
Cn1cc(C2=C(c3c4n(c5ccccc35)CCC(CN)C4)C(=O)NC2=O)c2ccccc21 (stereo not given),13.2 µM (active),,
Cc1[nH]c(C=C2C(=O)Nc3ccccc32)c(C)c1CCC(=O)O,4.18 µM (active),,
C#CCC(Cc1cnc2nc(N)nc(N)c2n1)c1ccc(C(=O)N[C@@H](CCC(=O)O)C(=O)O)cc1 (stereo not given in full),0.0418 µM (active),,
COc1cccc2c1C(=O)c1c(O)c3c(c(O)c1C2=O)C[C@@](O)(C(=O)CO)C[C@@H]3O[C@H]1C[C@H](N)[C@H](OC2CCCCO2)[C@H](C)O1 (stereo not given in full),0.332 µM (active),,
Cc1nc(NC(=O)N2CCC[C@@H]2C(N)=O)sc1-c1ccnc(C(C)(C)C(F)(F)F)c1,14.8 µM (active),,
CC(O)(C#Cc1ccc2c(c1)N(c1nc(N)ncc1Cl)CC2)c1nccs1 (stereo not given),26.4 µM (active),,
COC[C@H](NC(=O)c1cnc(C)s1)C(=O)N[C@@H](COC)C(=O)N[C@@H](Cc1ccccc1)C(=O)[C@@]1(C)CO1,0.148 µM (active),,
Cc1cncc2cccc(S(=O)(=O)N3CCCN(C(=O)CN)C[C@@H]3C)c12,,inactive,
CC(=O)NCC(=O)N1[C@H]2CC[C@H]1c1cc(Nc3ncc(C(F)(F)F)c(NC4CCC4)n3)ccc12,5.26 µM (active),,
O=S(=O)(O)CCSSCCS(=O)(=O)O,,inactive,
N#CC(=Cc1ccc(O)c(O)c1)C(=O)NCc1ccccc1,,,-6.05% (inactive)
CC(=O)ON=C1C(c2c(O)[nH]c3cc(Br)ccc23)=Nc2ccccc21,14.8 µM (active),,
CC[C@]12C=CCN3CC[C@@]4(c5cc([C@@]6(C(=O)OC)C[C@H]7C[C@@H](C(C)(F)F)CN(Cc8c6[nH]c6ccccc86)C7)c(OC)cc5N(C)[C@H]4[C@@](O)(C(=O)OC)[C@H]1OC(C)=O)[C@@H]32,0.0083 µM (active),,
Cn1cc(-c2ccc3ncc(Cc4ccc5ncccc5c4)n3n2)cn1,,,4.11% (inactive)
OCCNC1CCCc2c1[nH]c1ccc(-c3ccccc3)cc21 (stereo not given),13.2 µM (active),,
CC(C)(O)CC[C@@H](O)[C@](C)(O)[C@H]1CC[C@@]2(O)C3=CC(=O)[C@@H]4C[C@@H](O)[C@@H](O)C[C@]4(C)[C@@H]3CC[C@]12C,,,-3.79% (inactive)
NC(=O)Nc1sc(-c2ccc(F)cc2)cc1C(N)=O,13.2 µM (active),,
Cc1noc(-c2ccc(CSCCC(=O)O)cc2)c1NC(=O)OC(C)c1ccccc1Cl (stereo not given),,,-6.98% (inactive)

# System: HaCat
# Assay: as above
# Conditions: Five cell lines viability, CellTiter-Glo ATP luminescence, 48-72 h; max response: active compounds read low
# Summary of the method: as §1
SMILES,Potency,max response,outcome
COc1cc(C)c(Sc2cnc(NC(=O)c3ccc(CNC(C)C(C)(C)C)cc3)s2)cc1C(=O)N1CCN(C(C)=O)CC1 (stereo not given),26.4 µM (active),,
Cn1cc(C2=C(c3c4n(c5ccccc35)CCC(CN)C4)C(=O)NC2=O)c2ccccc21 (stereo not given),37.2 µM (active),,
Cc1[nH]c(C=C2C(=O)Nc3ccccc32)c(C)c1CCC(=O)O,,0.623% (inactive),
C#CCC(Cc1cnc2nc(N)nc(N)c2n1)c1ccc(C(=O)N[C@@H](CCC(=O)O)C(=O)O)cc1 (stereo not given in full),3.32 µM (active),,
COc1cccc2c1C(=O)c1c(O)c3c(c(O)c1C2=O)C[C@@](O)(C(=O)CO)C[C@@H]3O[C@H]1C[C@H](N)[C@H](OC2CCCCO2)[C@H](C)O1 (stereo not given in full),2.35 µM (active),,
Cc1nc(NC(=O)N2CCC[C@@H]2C(N)=O)sc1-c1ccnc(C(C)(C)C(F)(F)F)c1,3.32 µM (active),,
CC(O)(C#Cc1ccc2c(c1)N(c1nc(N)ncc1Cl)CC2)c1nccs1 (stereo not given),,-12.6% (inactive),
CN(C)c1ccc2cc(C(=O)N[C@@H](CCCN=C(N)CCl)C(=O)NCc3ccccc3)ccc2c1,,-9.24% (inactive),
CC1=C(C(=O)Nc2cc3cn[nH]c3cc2F)C(c2ccc(Cl)cc2F)N=C(c2ccnc(Cl)c2)N1 (stereo not given),,-46.1% (inactive),
COC[C@H](NC(=O)c1cnc(C)s1)C(=O)N[C@@H](COC)C(=O)N[C@@H](Cc1ccccc1)C(=O)[C@@]1(C)CO1,0.662 µM (active),,
Cc1cncc2cccc(S(=O)(=O)N3CCCN(C(=O)CN)C[C@@H]3C)c12,8.33 µM (active),,
Cc1cc(Nc2ncc3c(n2)N(C)C(=O)N(c2cc(NC(=O)c4cccc(C(F)(F)F)c4)ccc2C)C3)n(C)n1,0.833 µM (active),,
CC(=O)NCC(=O)N1[C@H]2CC[C@H]1c1cc(Nc3ncc(C(F)(F)F)c(NC4CCC4)n3)ccc12,0.132 µM (active),,
O=S(=O)(O)CCSSCCS(=O)(=O)O,,-4.2% (inactive),
N#CC(=Cc1ccc(O)c(O)c1)C(=O)NCc1ccccc1,,-2.31% (inactive),
CC(=O)ON=C1C(c2c(O)[nH]c3cc(Br)ccc23)=Nc2ccccc21,,-13.8% (inactive),
CC[C@]12C=CCN3CC[C@@]4(c5cc([C@@]6(C(=O)OC)C[C@H]7C[C@@H](C(C)(F)F)CN(Cc8c6[nH]c6ccccc86)C7)c(OC)cc5N(C)[C@H]4[C@@](O)(C(=O)OC)[C@H]1OC(C)=O)[C@@H]32,,-0.147% (inactive),
Cn1cc(-c2ccc3ncc(Cc4ccc5ncccc5c4)n3n2)cn1,20.6 µM (active),-43.1% (inactive),
C[C@]12CCC(=O)C=C1[C@@H]1CC1[C@H]1[C@H]3[C@@H]4C[C@H]4[C@@]4(CCC(=O)O4)[C@@]3(C)CC[C@H]12 (stereo not given in full),,-9.69% (inactive),
OCCNC1CCCc2c1[nH]c1ccc(-c3ccccc3)cc21 (stereo not given),,,inactive
CC(C)(O)CC[C@@H](O)[C@](C)(O)[C@H]1CC[C@@]2(O)C3=CC(=O)[C@@H]4C[C@@H](O)[C@@H](O)C[C@]4(C)[C@@H]3CC[C@]12C,,-11.3% (inactive),
NC(=O)Nc1sc(-c2ccc(F)cc2)cc1C(N)=O,10.5 µM (active),,
Cc1noc(-c2ccc(CSCCC(=O)O)cc2)c1NC(=O)OC(C)c1ccccc1Cl (stereo not given),,-23.2% (inactive),
FC(F)(F)c1ccc(Nc2nc3ccc(Oc4ccnc(-c5ncc(C(F)(F)F)[nH]5)c4)cc3[nH]2)cc1,,-7.61% (inactive) and -42.8% (inactive),
O=C(Nc1nnc(-c2ccco2)o1)c1cc(-c2ccccc2)nc2ccccc12,,-46% (inactive),
